The values that follow come from PubChem BioAssay AID602340 (Broad Institute, 2012).

Screen size: about 330,000 compounds; about 2,600 (0.79%) were called active. Only a selection was taken, and actives are over-represented in it overall. Unmarked numbers belong to inactive results.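 Rule for the calls: active = mean ATP rescue above about 67%, or every replicate alone reaching that limit (limit read from the data, passing the limit was not always enough); inconclusive = no clear call, values can overlap the other calls; inactive = mean under the limit and some replicate under it.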

A short description of the experiment: suppressors of statin myotoxicity in C2C12 myotubes, primary screen, cell-based, single point, plate reader (AID 602340).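 Note: myotubes were challenged with 10 µM simvastatin during compound exposure.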 To be noted: C2C12 myotubes + simvastatin, ATP luminescence, 48 h; at 7.49 µM; active compounds read high; scaled: DMSO 0, geranylgeraniol control 100.
For `Cc1ccc(S(=O)(=O)Nc2ccc3c(c2)C(=O)N([C@@H](C)CO)C[C@@H](C)[C@H](CN(C)Cc2ccc(C(F)(F)F)cc2)O3)cc1`, the rescue of ATP level was 9.63%.
As for `C[C@@H]1CN([C@H](C)CO)C(=O)c2ccccc2-c2ccccc2CO[C@@H]1CN(C)S(=O)(=O)CC(F)(F)F`, the rescue of ATP level is -2.03%.
To `COc1cc(NC(=O)COC(=O)c2cc(S(=O)(=O)N3CCOCC3)ccc2F)cc(OC)c1` belongs 117% (active); to `Fc1ccccc1COc1cccc2cccnc12`, 8.73%.
In the case of `O=C(NCc1nnnn1-c1ccc(Cl)cc1)c1ccc2c(c1)OCO2`, the rescue of ATP level was -0.994%.
Regarding `CN(CC(=O)NC1CCCCC1)S(=O)(=O)c1cccc2cccnc12`, the rescue of ATP level was -5.41%.
With `Cc1ccc(C2(c3ccc(C)cc3)NC(=O)N(Cc3c(C)noc3C)C2=O)cc1` the figure was 195% (active); with `COc1ccc(S(=O)(=O)N2CC[C@H]3[C@@H](CO)N(C)c4ccc(C#Cc5ccccc5OC)cc4[C@H]32)cc1`, 36%; with `O=C(CSc1ncn[nH]1)N/N=C/c1ccc(F)cc1`, 2.49%.
With `O=C(/C=C/c1ccco1)Nc1ccc(Oc2ccccc2)cc1` the figure was -25.3%.
As for `O=C(O)CC(c1ccccc1)n1cnnn1` (stereo not given), the rescue of ATP level was 86% (active).
To `O=C(C[C@@H]1CC[C@@H]2[C@H](COC[C@H](O)CN2Cc2cccc(-c3ccncc3)c2)O1)N1CCOCC1` belongs 7.32%.
For `COc1ccc(C(=O)Nc2ccc3c(c2)OC[C@H](C)N(C(C)=O)C[C@@H](C)[C@@H](OC)CN(C)C3=O)cc1`, the rescue of ATP level was -4.78%.
To `CC(=O)C1=C(O)C(=O)N(c2ccc(Br)cc2)C1c1ccc([N+](=O)[O-])cc1` (stereo not given) belongs 4.28%; to `O=C(NCC[C@H]1CC[C@@H](NC(=O)C2CCCCC2)[C@@H](CO)O1)c1ccc(F)cc1`, 10.2%; to `C[C@H](CO)N1C[C@H](C)[C@H](CN(C)C(=O)C2CCOCC2)Oc2ncc(-c3ccccc3)cc2C1=O`, -10.6%.
With `CCOc1ccc(-c2nc(C)sc2CC(=O)O)cc1` the figure was 87.4% (active); with `COc1cccc(C(O)c2nc(-c3ccc(C)c(C)c3)cs2)c1` (stereo not given), 8.62%.
To `CC(=O)N(C)C[C@H]1Oc2cc(C#CC3CC3)ccc2S(=O)(=O)N([C@H](C)CO)C[C@@H]1C` belongs 9.57%; to `Cc1ccc(C2=CSC3=NS(=O)(=O)CCN23)cc1C`, 1.19%.
In the case of `C[C@@H]1CN([C@H](C)CO)C(=O)Cc2cc(NC(=O)Cn3cnnn3)ccc2O[C@H]1CN(C)CC1CCCCC1`, the rescue of ATP level was 19.6%.
To `CN(C)C(=O)[C@@H]1[C@@H](CO)[C@@H]2Cn3c(ccc(-c4ccccc4F)c3=O)[C@@H]2N1C(=O)C1CC1` belongs -6.7%; to `Cc1nn(C)c(Oc2ccccc2)c1CCNS(=O)(=O)c1ccc(F)cc1`, 8.55%; to `CCOc1ccccc1C(=O)NC1CC2CCCC(C1)N2Cc1ccccc1` (stereo not given), 97.4% (active).
For the compound `CN1C(=O)c2cc(NC(=O)c3ccc(Cl)cc3)ccc2OC[C@H]2O[C@H](CC(=O)O)CC[C@H]21`, the rescue of ATP level was -6.44%.
To `CCc1ccc(N2CC(C(=O)NC3=NCCS3)CC2=O)cc1` (stereo not given) belongs 109% (active).
With `CCCN1CCN(C(=O)CCCNC(=O)c2ccc(Cl)cc2)CC1` the figure was -1.82%; with `CO[C@@H]1CN(C)C(=O)c2ccc(NS(=O)(=O)c3cccc(Cl)c3)cc2OC[C@H](C)NC[C@H]1C`, 0.734%.
With `C[C@H]1CN([C@@H](C)CO)S(=O)(=O)c2ccc(Br)cc2O[C@H]1CN(C)C(=O)C1CC1` the figure was 4.28%.
`Cc1cc(C)n2nc(SCC(=O)NC(=O)NCc3ccco3)nc2n1`: the rescue of ATP level is -3.52%.
With `CCCNC(=O)N(C)C[C@@H]1Oc2ncc(-c3ccccc3F)cc2C(=O)N([C@@H](C)CO)C[C@H]1C` the figure was 15.3%; with `COCCN1C(=O)N[C@@H](c2ccccc2)C(C(=O)OC)=C1C`, -10.8%.
With `Cn1c(=O)n(C)c2cc(C(=O)Nc3ccc(Br)cc3)ccc21` the figure was -4.21%; with `COc1ccc(OC)c2c(N)c(C#N)c(C(F)(F)C(F)(F)F)nc12`, 89.2% (active).
With `OCCCNC(c1ccccc1)c1ccc(O)cc1` (stereo not given) the figure was 116% (active).
For `CC=Cc1ccc2n(c1=O)C[C@@H]1[C@@H](CO)[C@H](C(=O)NCC(F)(F)F)N(CCc3ccccc3)[C@H]21` (mixture of isomers), the rescue of ATP level is -10.8%.
For the compound `O=C(N[C@H]1CC[C@@H](CCn2cc(Cc3ccccc3)nn2)O[C@H]1CO)c1cnccn1`, the rescue of ATP level was -1.98%.
For `CO[C@H]1CN(C)C(=O)c2ccc(NC(=O)C3CC3)cc2OC[C@@H](C)N(C)C[C@H]1C`, the rescue of ATP level is 2.87%.
`COc1ccc(/C(O)=C2/C(=O)C(=O)N(CCCN(C)C)C2c2ccccc2)cc1OC` (stereo not given): the rescue of ATP level was 14.8%.
As to `COCC(=O)N(C[C@H]1N[C@H](CO)[C@H]1c1ccc(C2=CCCCC2)cc1)C(C)C`, the rescue of ATP level is -22.7%.
As for `O=C(NCC[C@@H]1CC[C@H](NC(=O)Nc2cc(F)ccc2F)[C@@H](CO)O1)Nc1ccc(Cl)cc1`, the rescue of ATP level was 2.28%.
Consider `C/C=C/c1ccc2c(c1)O[C@@H](CN(C)CC1CCOCC1)[C@@H](C)CN([C@H](C)CO)S2(=O)=O`, for which the rescue of ATP level is 1.59%.
For `O=c1c2ccccc2ncn1CCCCOc1ccccc1F`, the rescue of ATP level was -4.17%.
Take `CN(C)C(=O)C[C@@H]1CC[C@H](NC(=O)NC2CCCCC2)[C@@H](CO)O1`: the rescue of ATP level is -1.33%.
In the case of `CCCc1ccc(-c2csc(NC(=O)Cc3cccs3)n2)cc1`, the rescue of ATP level was 20.4%.
With `COC(=O)Nc1sc2nc(C)cc(C)c2c1-n1cccc1` the figure was -7.59%; with `O=C(N[C@H]1C=C[C@@H](CC(=O)N2CCCCC2)O[C@@H]1CO)c1ccc2c(c1)OCO2`, -0.462%; with `CCS(=O)(=O)Nc1ccc2c(c1)C(=O)N(C)[C@H]1CC[C@H](CC(=O)NCc3ccccc3F)O[C@H]1CO2`, -3.79%.
Regarding `COCC#Cc1ccc2c(c1)O[C@H](CN(C)Cc1ccc3c(c1)OCO3)[C@H](C)CN([C@H](C)CO)S2(=O)=O`, the rescue of ATP level was 15.6%.
With `CN(C)Cc1cn(CC[C@H]2CC[C@H](NS(=O)(=O)c3ccccc3)[C@@H](CO)O2)nn1` the figure was -2.83%; with `Cc1[nH]c2ccc(S(N)(=O)=O)cc2c1C`, 6.68%; with `COc1ccc(OC)c(CNC(=O)C2CCCN(c3nc4ccccc4o3)C2)c1` (stereo not given), 102% (active).
For `CC1(C(=O)NCc2ccc3c(c2)OCO3)CCN1CCc1ccccc1` (stereo not given), the rescue of ATP level is 34.5%.
In the case of `COc1cc(/C=N/NC(=O)CNC(=O)c2ccncc2)ccc1OC(C)=O`, the rescue of ATP level was -8.66%.
With `CO[C@@H]1CN(C)C(=O)c2cc(NC(=O)Nc3cc(F)ccc3F)ccc2OC[C@@H](C)N(C)C[C@H]1C` the figure was -33.7%; with `C[C@H]1CN([C@@H](C)CO)C(=O)Cc2cc(NC(=O)CCCCCC(=O)Nc3ccccc3N)ccc2O[C@@H]1CN(C)Cc1ccncc1`, 20.5%; with `Nc1ccc(C(=O)OCC(=O)NC2CCCc3ccccc32)cc1[N+](=O)[O-]` (stereo not given), 150% (active).
Turning to `CO[C@H]1CN(C)C(=O)c2ccc(NC(C)=O)cc2OC[C@H](C)N(C(=O)c2ccccc2)C[C@H]1C`, the rescue of ATP level was 3.84%.
With `Cc1noc(C)c1NC(=O)N[C@@H]1CC[C@H](CCNC(=O)C2CCC2)O[C@@H]1CO` the figure was 3.99%.
With `CN1CCCCN2[C@H](CO)[C@H](c3ccc(-c4ccc(F)cc4)cc3)[C@@H]2C1` the figure was 1.44%; with `CCCS(=O)(=O)N1CCCC(C(=O)N2CCN(c3ccccc3)CC2)C1` (stereo not given), 103% (active).
Take `CCC(=O)N(C)C[C@@H]1Oc2cc(C#Cc3cccnc3)ccc2S(=O)(=O)N([C@H](C)CO)C[C@@H]1C`: the rescue of ATP level is 29.4%.
To `COc1cccc(C(=O)Nc2ccc3c(c2)C(=O)N(C)[C@@H]2CC[C@@H](CC(=O)NCCCN4CCOCC4)O[C@@H]2CO3)c1` belongs 8.62%; to `CC(=O)N1[C@@H]2c3ccc(-c4ccccc4)c(=O)n3C[C@@H]2[C@@H](CO)[C@@H]1C(=O)NCc1ccccc1F`, 5.23%; to `CC(C)(C)OC(=O)Nc1ccc([C@@H](NC(=O)OC(C)(C)C)C(=O)OC(C)(C)C)cc1`, 83.1% (active).
With `CC(=O)N1CCN(c2ccccc2NC(=S)NC(=O)c2cc3ccccc3o2)CC1` the figure was 12.9%; with `O=C(O)C1CC=C(Cl)CC1C(=O)NCc1ccccc1` (stereo not given), -8.07%; with `CC(OC(=O)c1ccc2noc(-c3ccccc3)c2c1)C(N)=O` (stereo not given), 20.5%.
Take `Cc1cc2nc(C)n(CCCNC(=O)Nc3ccccc3)c2cc1C`: the rescue of ATP level is 93.8% (active).
In the case of `CO[C@H]1CN(C)C(=O)c2cc(NC(=O)C3CC3)ccc2OC[C@H](C)N(Cc2ccccc2)C[C@H]1C`, the rescue of ATP level is 14.1%.
In the case of `C[C@@H]1CN([C@H](C)CO)C(=O)c2cc(NC(=O)Cc3cn(C)c4ccccc34)ccc2O[C@@H]1CN(C)S(=O)(=O)c1cccs1`, the rescue of ATP level was 34.2%.
As for `Cc1noc(C)c1NC(=O)Nc1ccc2c(c1)CC(=O)N([C@@H](C)CO)C[C@H](C)[C@H](CN(C)S(=O)(=O)c1c(C)noc1C)O2`, the rescue of ATP level is -4.37%.
On to `CCOc1ccc(Nc2nc(Cc3nnc(SCC(=O)c4ccc(C)cc4)o3)cs2)cc1`, for which the rescue of ATP level was 76.7% (active).
To `COc1ccc(C(O)c2nc(-c3ccc(OC)nc3)cs2)cc1` (stereo not given) belongs 4.92%; to `CN1C(=O)c2cc(NS(C)(=O)=O)ccc2OC[C@H]2O[C@H](CC(=O)NCc3ccccc3)CC[C@H]21`, -11.2%.
